HSF1 inhib – HSF1 inhibition. NIH3T3-HGL HSE-luciferase, MG132-induced, luminescence 8 h; stronger effect = lower value. activity change, negative = inhibition, % at 7.5 µM (by protocol). hit rate 0.77% among 300,000;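 active means more than half of replicate wells show activity change below -50%, luminescence cut by over half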;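 further: luciferase reports HSF-1 transcriptional activity via heat shock element; 0% = median of DMSO wells and -100% = zero luminescence signal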
HSP90 inh – HSP90 refolding inhibition in rabbit reticulocyte lysate; luciferase refolding luminescence, 3 h; inhibition, % at 5.6 µM; hit rate 0.91% among 290,000; AID 1789;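 active means inhibition above the screen-wide mean plus 3 SD, computed separately per campaign, cut at about 16% in these data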;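 further: 0% = DMSO wells and 100% = 60 µM geldanamycin wells; inhibitors lower the luminescence because luciferase stays unfolded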
dFosB act – enhances mouse delta FosB homodimer DNA binding | purified delta FosB, TAMRA-CDK5 oligo fluorescence polarization; percent of positive-control signal above neutral wells | activation, % at 25 µM | hit rate 0.99% among 340,000;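 active means mean activation above about 17%, with every replicate also reaching it, limit read from the data, passing the limit was not always enough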
Target sequence (P13346 whole entry, looked up): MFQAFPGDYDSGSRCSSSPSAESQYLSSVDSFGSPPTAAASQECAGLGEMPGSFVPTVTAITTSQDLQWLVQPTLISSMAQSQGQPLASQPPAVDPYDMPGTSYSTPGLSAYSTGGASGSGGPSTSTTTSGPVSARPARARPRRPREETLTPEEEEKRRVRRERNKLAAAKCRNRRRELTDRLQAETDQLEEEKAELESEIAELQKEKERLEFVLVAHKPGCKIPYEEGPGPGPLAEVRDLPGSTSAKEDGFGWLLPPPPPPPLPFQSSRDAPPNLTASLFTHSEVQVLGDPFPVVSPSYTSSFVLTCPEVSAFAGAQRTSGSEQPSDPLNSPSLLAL
MPTP block – blocks calcium-induced mitochondrial swelling; hit rate 1.4% among 360,000; isolated mouse mitochondria, Ca2+ swelling absorbance, 30 min; AID 602449; inhibition, % at 10 µM;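 active means inhibition of 50% or more, scaled per plate between neutral and stimulator controls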;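 further: 0% = DMSO wells given calcium and 100% = 1 mM EGTA wells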
Platelet DG rel – modulates dense granule release in human platelets; AID 1663; hit rate 0.22% among 300,000; human platelet-rich plasma, SFLLRN dense granule ATP release, luminescence; inhibition, %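 (compounds screened at 7.5 µM in platelet-rich plasma)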;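 active means mean replicate score, as percent of positive control, at or above 50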
HSF-1 act – increases HSF-1 driven luciferase reporter signal; NIH3T3-HGL HSF-1 luciferase reporter, MG132, 8 h; 100% = twice DMSO control signal; activation, % at 9 µM; hit rate 1.7% among 300,000;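 active means mean replicate activation of at least 50% with a set share of replicates each reaching 50%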;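 further: 0% = median of the neutral control wells and 100% = twice that signal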
The depositor's hits bear a star. This is a sample that favours compounds with a hit; in the whole collection about 4.9% have one here.

How did CCN(CC(=O)Nc1c(F)cccc1F)C(=O)/C=C/c1ccc(Br)s1 do in these assays?
HSF1 inhib: -2; dFosB act: -1; MPTP block: 0; Platelet DG rel: -1; HSF-1 act: 1

What do the screens show for `CN(C(=O)c1cccc(NC(=O)Cc2ccc(NC(=O)C3CCN(C(=O)C4CCCC4)CC3)cc2)c1)C1CCCC1`?
dFosB act: -8; MPTP block: 1

What do the screens show for `CC(C)OC(=O)c1c(NC(=O)Cn2cnc([N+](=O)[O-])n2)sc2c1CCCC2`?
HSF1 inhib: 12; HSP90 inh: 3; dFosB act: 2; MPTP block: 0; Platelet DG rel: 0; HSF-1 act: 58*

Results for Cc1ccc(NC(=O)c2nc(S(=O)(=O)Cc3ccccc3)ncc2Cl)cc1 ?
HSF1 inhib: -95*; HSP90 inh: -1; dFosB act: 12; MPTP block: -1; Platelet DG rel: 23; HSF-1 act: -96

What do the screens show for `Cc1cc(C)n(-c2cc(C(=O)O)cc(C(=O)O)c2)n1`?
HSF1 inhib: -3; HSP90 inh: 1; dFosB act: 0; MPTP block: 0; Platelet DG rel: -3; HSF-1 act: -12

How did O=C1OCCN1N=Cc1ccco1 do in these assays?
dFosB act: 3; MPTP block: -1

How did COc1ccc(O)c(C(=O)c2cnn(-c3ccccc3)c2)c1 do in these assays?
HSF1 inhib: 18; HSP90 inh: -2; dFosB act: -7; MPTP block: -1; Platelet DG rel: 14; HSF-1 act: 44

What do the screens show for `Cc1cc(C)n2cc(COc3ccc4ccccc4c3)nc2n1`?
HSF1 inhib: 25; HSP90 inh: 5; dFosB act: -2; MPTP block: 1; Platelet DG rel: -4; HSF-1 act: 67*

What do the screens show for `CCCS(=O)(=O)NC(=O)C1(C)CCCN(C(=O)c2ccccc2F)C1` (stereo not given)?
MPTP block: 0

How did CCOc1ccc(N(CC(=O)N2CCOCC2)S(=O)(=O)c2ccc(F)cc2)cc1 do in these assays?
HSF1 inhib: -3; HSP90 inh: 4; dFosB act: -1; MPTP block: -1; Platelet DG rel: -3; HSF-1 act: 0

What do the screens show for `C=CC(=O)Nc1ccc(N(C)c2ccnc(Nc3ccc(N4CCN(C)CC4)cc3)n2)cc1`?
dFosB act: 50*; MPTP block: 0

How did CCOC(=O)N1CCN(C(=O)CSCC(=O)N=c2sc3cc(OC)ccc3n2C)CC1 do in these assays?
dFosB act: 4; MPTP block: 4

What do the screens show for `CSc1sc(C(=O)Nc2ccc(F)cc2F)c2c1C=CCC2`?
HSF1 inhib: 45; HSP90 inh: -7; dFosB act: -7; MPTP block: 2; Platelet DG rel: 7; HSF-1 act: 72*

How did CCC(C)OC(=O)c1[nH]c2c(c1C)C(=O)CC(c1ccc(N(C)C)cc1)C2 (stereo not given) do in these assays?
HSF1 inhib: 19; HSP90 inh: -3; dFosB act: 29*; MPTP block: 3; Platelet DG rel: 3; HSF-1 act: 29

Results for Clc1ccc2nc(COc3ccccc3)[nH]c2c1 ?
HSF1 inhib: 20; HSP90 inh: 3; dFosB act: -6; MPTP block: 1; Platelet DG rel: 4; HSF-1 act: 34

Results for CCOC(=O)C1=C(C)Nc2nc3ccccc3n2C1c1ccc(O)cc1 (stereo not given) ?
HSF1 inhib: 14; HSP90 inh: 2; dFosB act: 0; MPTP block: 1; Platelet DG rel: -5; HSF-1 act: 24

Results for CCC1CCCCN1C(=O)c1cc2c(=O)n3cccc(C)c3nc2s1 (stereo not given) ?
HSF1 inhib: -64*; HSP90 inh: 0; dFosB act: -10; MPTP block: 1; Platelet DG rel: 6; HSF-1 act: -68

What do the screens show for `Cc1nc(-c2ccc(S(=O)(=O)N3CCN(c4ccccc4)CC3)cc2)co1`?
HSF1 inhib: 5; HSP90 inh: -7; dFosB act: 3; MPTP block: 0; Platelet DG rel: -7; HSF-1 act: 5
